Assay results from article PMC13494018.
Unmarked numbers belong to inactive results. No rule for the calls is given here.

B1: design_597_f3dcd2b3-c7aa-4b15-88bc-bbb8d01a18cd_2336_dldesign_0_cycle1_af2pred (protein)
chain: AQAAKVAAALAAAEKRLAISTARAKELAKKNPQAGYEYMEIRTDHMAAALAKVDPAAGAEVKARGAALAAEIKA
B2: design_598_15ab41e9-cad4-4381-8935-81f74b313fe8_148_dldesign_0_cycle1_af2pred (protein)
chain: MAEEAKKTSDAIREMVKIAKEAGKEVAGSPEAQKKIAAARDKAMDAVAAGEDPEEQLKKAKEEIEAVVAEEKA
B3: design_597_f3dcd2b3-c7aa-4b15-88bc-bbb8d01a18cd_1536_dldesign_0_cycle1_af2pred (protein)
chain: SGANAAQEARAEYTAAKQLAKINKKDKEKAAKLLEEAYKKVEELAKKADEEGKKIAEKYAKELKELAKKYLKE
B4: design_598_15ab41e9-cad4-4381-8935-81f74b313fe8_127_dldesign_0_cycle1_af2pred (protein)
chain: SAMDLLLEILDYNDEALKAAKEGNKEEMEKYIKKAFEIAEELGKKYGPEAEERAKRYVEKAKKEAEEIYKK
B5: design_597_f3dcd2b3-c7aa-4b15-88bc-bbb8d01a18cd_1765_dldesign_0_cycle1_af2pred (protein)
chain: SMEEEKKKKEAEKARKEAEKAIEEIKKNPENKELQTEALAKAYEAKAIDKEVGKEAIKKVREAIKEARKKL
B6: design_597_f3dcd2b3-c7aa-4b15-88bc-bbb8d01a18cd_2339_dldesign_0_cycle1_af2pred (protein)
chain: AKALRYAGRAEIYMELAETAAKLAIEAAKKDPAEGKKYLEKMKEKVKKAVELAEKADPALAKEYEAKGKELIEKAEKAIKAQIEKA
B7: design_597_f3dcd2b3-c7aa-4b15-88bc-bbb8d01a18cd_1120_dldesign_0_cycle1_af2pred (protein)
chain: MLAKIARIIADITTATAKLLRKTGPKFVKLTKVLAVLADIIGDLALKTGKEEDIKAGGYALAAAERARHAAEAAE
B8: design_597_f3dcd2b3-c7aa-4b15-88bc-bbb8d01a18cd_1339_dldesign_0_cycle1_af2pred (protein)
chain: AEAEKYKKEAEKALKELEEIAKKYPSSTKIQANYESAKEYFEHNEQAAKLNPEKAAEAYKKAYEYAKRKLEEAKKIAEELEKKE
B9: design_597_f3dcd2b3-c7aa-4b15-88bc-bbb8d01a18cd_2160_dldesign_0_cycle1_af2pred (protein)
chain: NATEIYREGREKAKELAKKGGKLVKDGEEFARRLVAAANTYFADPEEGEKQLDELIKEAEKESPEAAKIAKEVLKAAKEYLKKLDEEG
B10: design_597_f3dcd2b3-c7aa-4b15-88bc-bbb8d01a18cd_2142_dldesign_0_cycle1_af2pred (protein)
chain: AAAAAAAEAARAEAAKAFTEAIDLAYSDPKYIPILEKTSEDSAATFIAAGKLSGKTAEWTAKGELIKKTSERIIKDIKK
B11: design_598_15ab41e9-cad4-4381-8935-81f74b313fe8_121_dldesign_0_cycle1_af2pred (protein)
chain: MMEKKKKEAEIKRDAAIEQAKTIVEANKDKPFEEILEKVEKSVERFKESIEKIDPEIGKEEGEKARKESEEIVKKASEA
B12: design_597_f3dcd2b3-c7aa-4b15-88bc-bbb8d01a18cd_1026_dldesign_0_cycle1_af2pred (protein)
chain: MEVVEKMAEEIAKAAEEAGDKVTAALARAVAARAKKEKEISPEEAVKRLGEDAKFMAEDNGNEELAKKIKEIAEKALKEV
B13: design_597_f3dcd2b3-c7aa-4b15-88bc-bbb8d01a18cd_1341_dldesign_0_cycle1_af2pred (protein)
chain: AAAVEAAKAEITKLAAELSAKAFEAKAAASVFPEYKPVYELYKEAAEKAKEGLVLLKALGEKALEEAKKLAEEAKKLAKEGDELEKKL
B14: design_597_f3dcd2b3-c7aa-4b15-88bc-bbb8d01a18cd_1491_dldesign_0_cycle1_af2pred (protein)
chain: DEGEKLKKEFKEEIEEVAKEAKELVKEGVSPKVAARLVENTAEVLIKEAEKHKEGEEIKKAVKEEAEKKKEEILKL
B15: design_598_15ab41e9-cad4-4381-8935-81f74b313fe8_72_dldesign_0_cycle1_af2pred (protein)
chain: SELVKKASDLYRELVRKAREVAEKAGKAGDPEEAKKLAGDAVWAAQENVEEGIKIAKELGKKTGVEKEVEEFIKLMKEYAKALEEVSN
B16: design_598_15ab41e9-cad4-4381-8935-81f74b313fe8_231_dldesign_0_cycle1_af2pred (protein)
chain: AEAELARAREVAKRVAEKLREAAKEAEKIDPEVAEKGRKVAEAAEAATAGTVEEIAAATQEARQALAEAEFLVKK
B17: design_597_f3dcd2b3-c7aa-4b15-88bc-bbb8d01a18cd_1719_dldesign_0_cycle1_af2pred (protein)
chain: LEKNVKKAIEAAKKAIEAGKKAKEAGLEELAKEAIEKAKKAIEAAAKDKASGGETAKETANAAQEARQAKSEAESAIKKK
B18: design_597_f3dcd2b3-c7aa-4b15-88bc-bbb8d01a18cd_1746_dldesign_0_cycle1_af2pred (protein)
chain: SLKTKALAEAGRAIALSDSVISALPDSELAKKAKEIKKKAEEAMEKAEKGEKLEEALKEAKKLKEEAKKLRKEAEKEKKA
B19: design_597_f3dcd2b3-c7aa-4b15-88bc-bbb8d01a18cd_1493_dldesign_0_cycle1_af2pred (protein)
chain: AEAERARREAALAEAERRAAELIFAAVDEGTKVSNEEAAKVMEETRARIEALMDETGAAYDPERAAEIRDRATATMTRLAESYK
B20: design_597_f3dcd2b3-c7aa-4b15-88bc-bbb8d01a18cd_2297_dldesign_0_cycle1_af2pred (protein)
chain: MEEAEKLLKKAEEAAKKGDAETAKKLAEELRELSKKEKDKEKAAAYSEAAFEAKGYAFLAEIKQEKKKELE
B21: design_597_f3dcd2b3-c7aa-4b15-88bc-bbb8d01a18cd_2475_dldesign_0_cycle1_af2pred (protein)
chain: MTPLEESAAKAQEAREEAAEKEQKGKLLAEKGNYKEGAKEYKKGAEELKKAAKFAEEAGDKEAAERLKKRAERLEKLAKEYEKKAK
B22: design_597_f3dcd2b3-c7aa-4b15-88bc-bbb8d01a18cd_2381_dldesign_0_cycle1_af2pred (protein)
chain: AAAEAAAAAAKAAAKAEAAKHLEKAFDLIADGGTVEEVEKEAEKAIEYAAKADEKYKKLAERTAKRIIENAKIAAKREEEN
B23: design_597_f3dcd2b3-c7aa-4b15-88bc-bbb8d01a18cd_2462_dldesign_0_cycle1_af2pred (protein)
chain: DPLREAAKAAVEAMGKAAKEVGLTKEASELAGLVHEALSAAKAGIHAKEILKEAAEAAKKAAEEYPEAKELFEKVAKEVEKMEKLV
B24: design_597_f3dcd2b3-c7aa-4b15-88bc-bbb8d01a18cd_2332_dldesign_0_cycle1_af2pred (protein)
chain: SVVEEVKEEAKKAIEEGKKGDAGTAAALGYEAKALAEQKAKLYPEEAEELKKIAEEVKKEAKEIAEKKLKEKKAA
B25: design_597_f3dcd2b3-c7aa-4b15-88bc-bbb8d01a18cd_1586_dldesign_0_cycle1_af2pred (protein)
chain: AAAIEKAKAAVEELLKAAEEALKLAEKDPSYAKYAEEVKKKINKVAKELKEALLADPSVANKLQEARQIATEAEATAKIKK
B26: design_597_f3dcd2b3-c7aa-4b15-88bc-bbb8d01a18cd_2241_dldesign_0_cycle1_af2pred (protein)
chain: EAAAIAKEAAAVAEEAAKKEEDPGKAEALKKAAKRIKAAAAGTKFEIASAVASAAEQAEWVGYPKEVVDKLEAKAEKIEKA
B27: design_597_f3dcd2b3-c7aa-4b15-88bc-bbb8d01a18cd_1020_dldesign_0_cycle1_af2pred (protein)
chain: GHSEEGKEISEKIREISRIAKEAGKEIKKYPGGEELMKELGETRDKAIDEAAEGGLEEAKKALEKVKKAAKELLKKAKA
B28: design_597_f3dcd2b3-c7aa-4b15-88bc-bbb8d01a18cd_1306_dldesign_0_cycle1_af2pred (protein)
chain: GKMKEDEEKLKEIEKEAKKAIEEAKKLAKEDPKKGAEYAKKASKEITERGTELGKTMSPEVRKKLAEVVQKAREELTEIAFKAR
B29: design_597_f3dcd2b3-c7aa-4b15-88bc-bbb8d01a18cd_1782_dldesign_0_cycle1_af2pred (protein)
chain: MEEVKKKVAEAVQAGYRAAATLSKEEGKKLREETKELAKKLTELVKKSEELAGDPEKAKALADEATKIAEKAKEEYEKIDKA
B30: design_597_f3dcd2b3-c7aa-4b15-88bc-bbb8d01a18cd_2474_dldesign_0_cycle1_af2pred (protein)
chain: MKADEEAAKKAAAARDTAFDKIAAGEDPQAAYDAAKAEMKKIAEEYGVSPETKEKIEKGIKALERFAAAAAKAAA
B31: design_598_15ab41e9-cad4-4381-8935-81f74b313fe8_88_dldesign_0_cycle1_af2pred (protein)
chain: GSAKELAEKLRYVNRKIKEAGELAKELEKAGYPEEAKKLRELAQKARDALMAGDLDAAYKAAKELEEKIKEAKKKLEA
B32: design_597_f3dcd2b3-c7aa-4b15-88bc-bbb8d01a18cd_2357_dldesign_0_cycle1_af2pred (protein)
chain: NEEIKAKQLAGRLEALADSLKSAAEKAAKETKDPEKAKKLKEIAKEAEKAVEEAKKKIKEGKAEEAYKEGKEKVEKAKKEVEKIAKE
B33: design_598_15ab41e9-cad4-4381-8935-81f74b313fe8_13_dldesign_0_cycle1_af2pred (protein)
chain: AEKSREEGVKKAEEAAKLAKEAGLEEKAKKIKEAAKKAAKTGTDEDLKELSKTALEAAKLADPEKGAKISELRVEAAGYFELARIQ
B34: design_597_f3dcd2b3-c7aa-4b15-88bc-bbb8d01a18cd_2012_dldesign_0_cycle1_af2pred (protein)
chain: AEAKKEAAKLSEEAAELAAEAWLKAKKAKPEEAEKYKKAAEYFKEAIKILQAGEDLEKAKALYEKGKALYEEA
B35: design_597_f3dcd2b3-c7aa-4b15-88bc-bbb8d01a18cd_925_dldesign_0_cycle1_af2pred (protein)
chain: HKEENEAMKEILDEFNEAGRKMQEYVKAGKLEEAKKALEEEAKKMLEIGKKAGENALELAEELVEEARRNLEKAIEAAK
B36: design_597_f3dcd2b3-c7aa-4b15-88bc-bbb8d01a18cd_2262_dldesign_0_cycle1_af2pred (protein)
chain: AEAEEALKAAKAAAAKAKEAADAAIADPATKAAGEKAKKLIEAREKKAEANASDVRVLQSAVEFFNHMAAALKKILA
B37: design_597_f3dcd2b3-c7aa-4b15-88bc-bbb8d01a18cd_2077_dldesign_0_cycle1_af2pred (protein)
chain: EIKKLAAEAFDYYYEAKAMADALKADKNGKEAAKKIEELAKKIKEYGKKILETKDLKEAKKLYEEAKKLYEEAVKIFDEFAK
B38: design_598_15ab41e9-cad4-4381-8935-81f74b313fe8_205_dldesign_0_cycle1_af2pred (protein)
chain: DFKAKADAEATLERAEQAEKAAKKIGEELAKLAEEAKKLAEAGLKSDDPEKREALTKAARELLKELQKLGKEKKEK

Target: VTCN1, Q7Z7D3
Sequence (Q7Z7D3 whole entry): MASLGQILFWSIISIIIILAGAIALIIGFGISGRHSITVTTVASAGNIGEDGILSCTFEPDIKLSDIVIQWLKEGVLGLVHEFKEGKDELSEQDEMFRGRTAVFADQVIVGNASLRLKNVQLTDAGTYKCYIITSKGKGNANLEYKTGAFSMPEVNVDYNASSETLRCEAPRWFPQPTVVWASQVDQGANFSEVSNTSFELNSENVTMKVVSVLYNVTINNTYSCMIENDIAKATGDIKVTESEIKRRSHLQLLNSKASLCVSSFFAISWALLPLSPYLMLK

| Binder | binding in a display sort |
| --- | --- |
| B1 | not found |
| B2 | not found |
| B3 | not found |
| B4 | not found |
| B5 | not found |
| B6 | not found |
| B7 | not found |
| B8 | not found |
| B9 | not found |
| B10 | not found |
| B11 | not found |
| B12 | not found |
| B13 | not found |
| B14 | not found |
| B15 | not found |
| B16 | not found |
| B17 | not found |
| B18 | not found |
| B19 | not found |

| Binder | binding in a display sort |
| --- | --- |
| B20 | not found |
| B21 | not found |
| B22 | not found |
| B23 | not found |
| B24 | not found |
| B25 | not found |
| B26 | not found |
| B27 | not found |
| B28 | not found |
| B29 | not found |
| B30 | not found |
| B31 | not found |
| B32 | not found |
| B33 | not found |
| B34 | not found |
| B35 | not found |
| B36 | not found |
| B37 | not found |
| B38 | not found |
